Experimental data taken from the supplement of paper PMC12350171.
Structures can show the parent of a compound that is named as a salt. Values without a mark were called inactive.

Tests used:
Conditions in all cases: 20 µM
[1] = test system: Salmonella enterica typhimurium; assay: growth AUC normalised to DMSO control (fraction of control); higher = less growth inhibition, active = hit call of the paper
Summary of the method: (§1)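 Pathogens passaged twice anaerobically were inoculated at a starting OD578 of 0.01 into pre-reduced mGAM plates with drug at 20 μM and 1% DMSO, sealed with breathable membranes. Haemophilus parainfluenzae medium was supplemented with hemin and NAD. OD578 was read hourly for 24 h, with three biological replicates. Growth-curve AUC was computed by the trapezoidal rule up to the exponential-to-stationary transition and normalised to DMSO controls on the same plate.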

Shigella flexneri = assay: as above
Summary of the method: as §1

Vibrio cholerae = assay: as above
Summary of the method: as §1

[2] = test system: Yersinia pseudotuberculosis; assay: as above
Summary of the method: as §1

P. vulgatus RND KO = assay: growth AUC normalised to DMSO control (median) (fraction of control); higher = less growth inhibition, active = hit call of the paper
Summary of the method: (§2)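 Each strain went through two overnight passages under anaerobic conditions before growth in mGAM in 96-well plates, starting at OD578 0.01, with each compound from the approved-drug library at 20 μM and 1% DMSO. Inside an anaerobic incubator, OD578 was recorded every hour for 24 h. Growth curves were cut off at entry into stationary phase, and the area under the curve was calculated by the trapezoidal rule and normalised to vehicle wells on the same plate. Reported values are medians of three biological replicates.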

P. vulgatus WT = assay: as above
Summary of the method: as §2

[3] = test system: S. enterica typhimurium WT; assay: as above
Summary of the method: as §2

[4] = test system: S. enterica typhimurium tolC KO; assay: as above
Summary of the method: as §2
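Throughout, for growth AUC normalised to DMSO control (median): active when median AUC fell below 0.1.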

| Compound | growth AUC normalised to DMSO control [1] | growth AUC normalised to DMSO control (Shigella flexneri) | growth AUC normalised to DMSO control (Vibrio cholerae) | growth AUC normalised to DMSO control [2] | growth AUC normalised to DMSO control (P. vulgatus RND KO) | growth AUC normalised to DMSO control (P. vulgatus WT) | growth AUC normalised to DMSO control [3] | growth AUC normalised to DMSO control [4] |
| --- | --- | --- | --- | --- | --- | --- | --- | --- |
| c1coc(CNc2ncnc3[nH]cnc23)c1 [Kinetin] | 1.01 | 1.02 | 1.01 | 0.992 | 1.01 | 1.05 | 1 | 1.01 |
| C[C@@H]1C[C@H]2[C@@H]3C[C@H](F)C4=CC(=O)C=C[C@]4(C)[C@@]3(F)[C@@H](O)C[C@]2(C)[C@@]1(O)C(=O)CO [Flumethasone] | 0.995 | 0.994 | 0.997 | 0.993 | 1.01 | 1.02 | 0.997 | 1.01 |
| Oc1c(Cl)cc(Cl)c(Cl)c1Cc1c(O)c(Cl)cc(Cl)c1Cl [Hexachlorophene] | 0.941 | 1.04 | 0.0587 (active) | 0.411 (active) | 0.00764 (active) | 0.00869 (active) | 0.972 | 0.00738 (active) |
| CN(C)CCN1C(=O)c2ccccc2N(C)c2ccccc21 [Dibenzepine hydrochloride] | 0.986 | 0.972 | 0.984 | 0.977 | 0.994 | 0.979 | 0.988 | 0.992 |
| CC(=O)OCC(=O)[C@@]1(O)[C@H](C)C[C@H]2[C@@H]3CCC4=CC(=O)C=C[C@]4(C)[C@@]3(F)[C@@H](O)C[C@@]21C [Dexamethasone acetate] | 1 | 1 | 1 | 0.999 | 0.993 | 1.02 | 1.01 | 0.998 |
| COc1ccc(CC2c3cc(OC)c(OC)cc3CC[N+]2(C)CCC(=O)OCCCCCOC(=O)CC[N+]2(C)CCc3cc(OC)c(OC)cc3C2Cc2ccc(OC)c(OC)c2)cc1OC (stereo not drawn) [Atracurium besylate] | 1 | 1.05 | 1.01 | 1 | 1.04 | 1.04 | 0.983 | 1.01 |
